The values that follow come from PubChem BioAssay (NCATS).

A number with no mark means an inactive call. For part of these data: Results with a measured potency or affinity are listed apart. Active and inactive are the calls of the source. The rule behind the calls is not given here.

The conditions of assay [1]: Ebola virus entry assay, green fluorescence channel.
The conditions of assay [2]: Ebola virus entry assay, blue channel fluorescence.
The conditions of assay [3]: Ebola virus entry assay, ratio channel.
The conditions of assay [4]: Ebola virus entry assay, green channel fluorescence.
For assay [5] the following is noted: Ebola virus entry assay, reporter ratio channel; Channel type: primary.
The conditions of assay [6]: Ebola virus entry assay, blue channel (ratio component).
Throughout, for efficacy: 0% is about no effect.

`C#C[C@]1(O)CC[C@H]2[C@@H]3CCC4=CC(=O)CC[C@@H]4[C@H]3CC[C@@]21C`: in assay [1], the efficacy is -11.7%. Also, the compound was called inactive in assay [2], in assay [3], in assay [4], in assay [5] and in assay [6].
Consider `CC(=O)N(CC(O)CN(C(C)=O)c1c(I)c(C(=O)NCC(O)CO)c(I)c(C(=O)NCC(O)CO)c1I)c1c(I)c(C(=O)NCC(O)CO)c(I)c(C(=O)NCC(O)CO)c1I` (stereo not drawn), for which, in assay [1], the efficacy is -12.3%. The compound was called inactive in assay [2], in assay [3], in assay [4], in assay [5] and in assay [6].
Take `CNC1CCCN(c2c(F)cc3c(=O)c(C(=O)O)cn(C4CC4)c3c2OC)C1` (stereo not drawn): the efficacy in assay [1] was -29.7%. For the same compound, the compound was called inactive in assay [2], in assay [3], in assay [4], in assay [5] and in assay [6].
Consider `Cc1ccc(C(C)OC(=O)C2(C)CCC(C(=O)O)C2(C)C)cc1` (stereo not drawn), for which the efficacy in assay [1] is 24.8%. For the same compound, the outcome in assay [2], in assay [3], in assay [4], in assay [5] and in assay [6] was inactive.
On to `CC(C(=O)O)c1ccc(CC2CCCC2=O)cc1` (stereo not drawn), for which, in assay [1], the efficacy was 31.1%. In addition, the compound was classed as inactive in assay [2], in assay [3], in assay [4], in assay [5] and in assay [6].
On to `CC(=O)N1CCN(c2ccc(O)cc2)CC1`, for which the efficacy in assay [1] was 19.8%. The compound was classed as inactive in assay [2], in assay [3], in assay [4], in assay [5] and in assay [6].
As for `C#C[C@]1(O)CC[C@H]2[C@@H]3CCc4cc(OC)ccc4[C@H]3CC[C@@]21C`, in assay [1], the efficacy is 19%. Besides, the call in assay [2], in assay [4] and in assay [6] was inactive. For the same compound, the AC50 in assay [3] and in assay [5] was 2820 nM (active) throughout.
Consider `Nc1ccn([C@H]2CC[C@@H](CO)O2)c(=O)n1`, for which the efficacy in assay [1] is -13.2%. Besides, the outcome in assay [2], in assay [3], in assay [4], in assay [5] and in assay [6] was inactive.
On to `N#Cc1cc(NC(=O)C(=O)O)c(Cl)c(NC(=O)C(=O)O)c1`, for which the efficacy in assay [1] was 18.8%. Also, the outcome in assay [2], in assay [3], in assay [4], in assay [5] and in assay [6] was inactive.
In the case of `O=C(O)c1ccccc1Nc1cc(Cl)ccc1C(=O)O`, in assay [1], the efficacy is -12.4%. For the same compound, the result in assay [2], in assay [3], in assay [4], in assay [5] and in assay [6] was inactive.
`CCOC(=O)c1ccc(NC(=O)CN2CCCCC2)cc1`: the efficacy in assay [1] is -17.3%. For the same compound, the result in assay [2], in assay [3], in assay [4], in assay [5] and in assay [6] was inactive.
As to `CC1CC(OC(=O)C(O)c2ccccc2)CC(C)(C)N1C` (stereo not drawn), the efficacy in assay [1] was 9.62%. The compound was called inactive in assay [2], in assay [3], in assay [4], in assay [5] and in assay [6].
For the compound `CC(=O)Nc1cccc(O)c1`, in assay [1], the efficacy is 28%. For the same compound, the result in assay [2], in assay [3], in assay [4], in assay [5] and in assay [6] was inactive.
Regarding `Cn1c(=O)c2c(ncn2CC2OCCO2)n(C)c1=O`, the efficacy in assay [1] was -17.6%. The compound was classed as inactive in assay [2], in assay [3], in assay [4], in assay [5] and in assay [6].
For the compound `Oc1cc(O)c2c(c1)O[C@H](c1ccc(O)c(O)c1)[C@H](O)C2`, in assay [1], the efficacy was 34.8%. Also, the compound was classed as inactive in assay [2], in assay [3], in assay [4], in assay [5] and in assay [6].
As for `O=S(=O)(c1cccc2cnccc12)N1CCCNCC1`, in assay [1], the efficacy is -11.7%. The compound was called inactive in assay [2], in assay [3], in assay [4], in assay [5] and in assay [6].
`O=c1[nH]cnc2c1ncn2[C@@H]1O[C@H](CO)[C@@H](O)[C@H]1O`: the efficacy in assay [1] is -42.8%. The outcome in assay [2], in assay [3], in assay [4], in assay [5] and in assay [6] was inactive.
Turning to `CC(=O)Oc1ccc(C(=C2CCCCC2)c2ccc(OC(C)=O)cc2)cc1`, in assay [1], the efficacy was -12.6%. Also, the result in assay [2], in assay [3], in assay [4], in assay [5] and in assay [6] was inactive.
For `COc1ccc2c(c1)C(=O)N(CCc1ccc(S(=O)(=O)NC(=O)NC3CCCCC3)cc1)C(=O)C2(C)C`, the efficacy in assay [1] was -16.1%. In addition, the call in assay [2], in assay [3], in assay [4], in assay [5] and in assay [6] was inactive.
Consider `FC(F)(F)C(F)(F)C(F)(F)C(F)(F)C(F)(F)C(F)(F)C(F)(F)C(F)(F)Br`, for which the efficacy in assay [1] was -14.2%. The compound was called inactive in assay [2], in assay [3], in assay [4], in assay [5] and in assay [6].
On to `C[C@H](O)C(=O)Nc1c(I)c(C(=O)NC(CO)CO)c(I)c(C(=O)NC(CO)CO)c1I`, for which the efficacy in assay [1] was 6.82%. Besides, the compound was called inactive in assay [2], in assay [3], in assay [4], in assay [5] and in assay [6].
`CC(=O)[C@@]1(O)CC[C@H]2[C@@H]3CCC4=CC(=O)CC[C@]4(C)[C@H]3CC[C@@]21C`: in assay [1], the efficacy was -9%. Moreover, the compound was classed as inactive in assay [2], in assay [3], in assay [4], in assay [5] and in assay [6].
In the case of `OCc1ccccc1O`, the efficacy in assay [1] is -17.7%. In addition, the compound was called inactive in assay [2], in assay [3], in assay [4], in assay [5] and in assay [6].
For `CC(C)(C)NCC(O)COc1cccc2c1CCC(=O)N2` (stereo not drawn), in assay [1], the efficacy was -22.9%. Besides, the compound was classed as inactive in assay [2], in assay [3], in assay [4], in assay [5] and in assay [6].
As for `CCOc1cc(N)c(Cl)cc1C(=O)NCC1CN(Cc2ccc(F)cc2)CCO1` (stereo not drawn), the efficacy in assay [1] was 26.3%. Further, the result in assay [2], in assay [3], in assay [4] and in assay [6] was inactive. In addition, in assay [5], the concentration at half-maximal activity (AC50) is 39800 nM (active).
Take `O=C(O)c1cn(C2CC2)c2cc(Cl)c(F)cc2c1=O`: the efficacy in assay [1] was 14.4%. Further, the outcome in assay [2], in assay [3], in assay [4], in assay [5] and in assay [6] was inactive.
As for `Cc1ncc(CSSCc2cnc(C)c(O)c2CO)c(CO)c1O`, the efficacy in assay [1] was -36.5%. The compound was classed as inactive in assay [2], in assay [3], in assay [4], in assay [5] and in assay [6].
As for `O=C1C(CCS(=O)c2ccccc2)C(=O)N(c2ccccc2)N1c1ccccc1` (stereo not drawn), in assay [1], the efficacy is 28.5%. Besides, the call in assay [2], in assay [3], in assay [4], in assay [5] and in assay [6] was inactive.

Usually AC50 stands for the concentration giving half of the maximal activity seen.
